According to PubChem BioAssay (NCI):
Compounds without any hit were thinned out: in the full panel of roughly 83,000, 20% have a hit.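 For each line, cells grew in 96-well plates with the test compound present at a single concentration for 48 hours.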 The source made the active and inactive calls. How the source made its calls: active means growth percent below 10; inactive means the rest.

How the values were obtained:
Assay in all cases: NCI-60 one-dose screen, 48 h (100 = growth as untreated, 0 = no growth, -100 = all killed)
Conditions in all cases: 10 µM
[1] = tested on: SK-MEL-2 melanoma
[2] = tested on: SN12C renal
[3] = tested on: UO-31 renal
[4] = tested on: TK-10 renal
[5] = tested on: ACHN renal
[6] = tested on: A498 renal
[7] = tested on: CCRF-CEM leukemia
[8] = tested on: MOLT-4 leukemia
[9] = tested on: CAKI-1 renal

Measured: growth

CCCCCCCCCCCCCCCCCBr
inactive: [1] 108% | [2] 98.9% | [3] 91.4% | [4] 108% | [5] 102% | [6] 64.1% | [7] 94.4% | [8] 96%

COc1ccc(CCc2nc3cc(-c4c(C)noc4C)ccc3n2CCN2CCOCC2)cc1
active: [3] 4.71% | [5] -0.152%
inactive: [1] 49.6% | [2] 31.2% | [4] 24% | [6] 58.6% | [7] 42.7% | [8] 73%

COc1cccc(C(=O)NNc2nc(N3CCN(C4CCCCC4)CC3)nc(N3CCN(C(c4ccccc4)c4ccccc4)CC3)n2)c1
inactive: [1] 87.3% | [2] 51.8% | [3] 32.9% | [4] 46.1% | [5] 70.2% | [6] 49.2% | [7] 39.9% | [8] 15.5%

C#Cc1ccc(-n2c(/C=C/c3cc(OC)c(OC)c(OC)c3)nc3ncccc3c2=O)cc1
active: [1] -2.4%
inactive: [2] 82.1% | [3] 45.8% | [4] 112% | [5] 60.5% | [6] 24.5% | [7] 55.9% | [8] 65.2%

COc1cc(C)c2sc3ccccc3c(=O)c2c1NCCN(C)C
active: [8] 1.59%
inactive: [1] 121% | [2] 54.2% | [3] 32% | [4] 61.9% | [5] 38.4% | [6] 55% | [7] 22.6%

Cc1ccc2c(c1)-c1cc(C)nn1-c1ccc(C#N)cc1O2
inactive: [1] 44.7% | [3] 47.4% | [4] 84.1% | [5] 91.5% | [9] 71.9% | [6] 47.2% | [7] 46.2% | [8] 49.6%

COc1c(C)c(C)c(OC)c2c1[nH]c(=O)c1c3cccnc3cn21
inactive: [1] 110% | [2] 99.5% | [3] 91.2% | [4] 117% | [5] 114% | [6] 120% | [7] 101% | [8] 99.4%

CCOC(=O)Nc1ccc2c(c1)C(=O)N(CC)c1ccccc1O2
active: [6] -4.82%
inactive: [1] 14.6% | [3] 53.7% | [4] 74.8% | [5] 35.6% | [9] 31.1% | [7] 13.5% | [8] 14.5%

Cc1cc(O)c(C2=NN(c3ccc(S(N)(=O)=O)cc3)C(c3ccc(N(C)C)cc3)C2)c(C)c1Cl (configuration not stated)
inactive: [1] 92.5% | [2] 74.8% | [4] 113% | [5] 88.6% | [6] 74.3% | [7] 28% | [8] 27.3%

COc1ccc(S(=O)(=O)Nc2cc(/C=C\c3cc(OC)c(OC)c(OC)c3)ccc2OC)cc1
inactive: [2] 15.6% | [3] 24.6% | [4] 39.6% | [5] 18.7% | [7] 15.4%
active: [1] 5.84% | [6] -19.2% | [8] 8.46%

COc1ccc(-c2nsc3c2NC(=O)CC3c2cccc(Cl)c2)cc1 (configuration not stated)
active: [1] -14.4%
inactive: [2] 47.8% | [3] 36.8% | [4] 34.9% | [5] 49.9% | [6] 17.8% | [7] 13.8% | [8] 18.2%

COc1ccc2oc(=O)cc(C3c4ccc([nH]4)C(c4cc(=O)oc5ccc(OC)cc45)c4ccc([nH]4)C(c4cc(=O)oc5ccc(OC)cc45)c4ccc([nH]4)C(c4cc(=O)oc5ccc(OC)cc45)c4ccc3[nH]4)c2c1 (configuration not stated)
active: [1] 1.72% | [3] -44.9% | [4] -32.1% | [5] 1.03% | [9] -22.1% | [6] -17.4% | [7] 0.0782% | [8] -8.61%

CCCCc1ccc(NC(=O)N(CCCl)N=O)cc1
inactive: [1] 94.8% | [2] 96.1% | [3] 81.3% | [4] 105% | [5] 106% | [6] 103% | [7] 88.2% | [8] 98.7%

COC(=O)[C@]12CC[C@@H](C)[C@H](C)[C@@H]1C1=CC[C@@H]3[C@@]4(C)C/C(=N\O)[C@H](O)[C@@]5(C)COC(=C45)C[C@@]3(C)[C@]1(C)CC2
active: [1] -91.3% | [3] -85.6% | [4] -91.2% | [5] -80.9% | [9] -80.7% | [6] -88.8% | [7] -49% | [8] -62.9%

C=CCn1c(C)nc2cc(Nc3nc(Nc4ccc5nc(C)n(CC=C)c5c4)c4ccccc4n3)ccc21
active: [1] -84.1% | [2] -69.6% | [3] -94.4% | [4] -97.2% | [5] -97.4% | [6] -100% | [7] -11.3% | [8] -26.8%

Cc1nc2cc(-n3c(-c4ccc(F)cc4)nc4ccccc4c3=O)ccc2n1Cc1ccccc1
inactive: [1] 31.8% | [3] 35.7% | [4] 30.5% | [9] 30.6% | [7] 65.9% | [8] 34.7%
active: [5] 3.65% | [6] -5.66%

CCCCCCCOc1cccc(/C=C2/C(=O)N=C3SCCCN32)c1
inactive: [1] 83% | [3] 61.9% | [4] 75.7% | [5] 79.2% | [9] 84.9% | [6] 97.6% | [7] 60.4% | [8] 50.2%

Cc1c(C(=O)N[C@H](CO)Cc2ccccc2)[nH]c2ccc(Cl)cc2c1=O
inactive: [1] 95.7% | [3] 98.2% | [4] 94.5% | [5] 101% | [9] 94.8% | [6] 98% | [7] 94.8% | [8] 92.2%

COc1ccc(-c2[nH]ncc2-c2cc(OC)c(OC)c(OC)c2)cc1
active: [1] -2.39% | [6] -19.9% | [7] 2.66% | [8] -6.22%
inactive: [2] 20.8% | [3] 11.6% | [4] 44.7% | [5] 14.8%

N#CN1CC[C@H](C(=O)Nc2ncc(-c3ccccc3)s2)C1
active: [1] -43.8% | [3] 7.47% | [4] -30.9% | [5] 4.65% | [9] 9.65% | [6] -47% | [7] 9.27% | [8] -19.7%

C=CCOc1ccc2c(c1)CC=C1[C@@H]2CC[C@]2(C)C(=O)/C(=N/O)C[C@@H]12
inactive: [1] 106% | [2] 88.3% | [3] 86% | [4] 72.3% | [5] 55.4% | [6] 96.6% | [7] 30.9% | [8] 46%

Cc1cc(C(C)(C)CC(C)(C)C)ccc1OCCOCC[N+](C)(C)Cc1ccccc1
inactive: [3] 65.4%
active: [1] -34.2% | [4] -11.6% | [6] 4.39% | [7] -8.84% | [8] -39.6%

COC(=O)c1c(C)nc(Nc2nc3ccccc3s2)nc1-c1ccc(Cl)cc1Cl
inactive: [1] 120% | [2] 99.8% | [3] 81.2% | [4] 120% | [5] 96.7% | [6] 100% | [7] 95% | [8] 84.7%

O=S(=O)(NC1c2ccccc2Oc2ccccc21)c1cc(Cl)ccc1Cl
inactive: [1] 103% | [3] 79.3% | [4] 95.6% | [5] 82.7% | [9] 88.7% | [6] 94.3% | [7] 74.8% | [8] 96.7%

COc1ccc2nc(/C=C/c3ccc(N(C)C)cc3)sc2c1
inactive: [1] 101% | [2] 91.4% | [4] 103% | [5] 104% | [9] 97.6% | [6] 71.7% | [7] 82.6% | [8] 77.7%
